Data as given in paper PMC9838217, “Structure of SALL4 zinc finger domain reveals link between AT-rich DNA binding and Okihiro syndrome”.
Residue numbers refer to the chain shown, from its start.

The sequences below were run against T1, SALL4 ZFC4 R900W (HT-SELEX) (Mus musculus, UniProt Q8BX22 870-940, R900W) (assay: HT-SELEX; high values mean tight binding). Conditions: protein: recombinant; vector His6-GST; dsDNA, one strand shown.
T1 sequence: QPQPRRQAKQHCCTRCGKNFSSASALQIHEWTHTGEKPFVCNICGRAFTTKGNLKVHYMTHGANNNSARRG
In short: (§1)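 In triplicate selections of up to 6 cycles, purified recombinant mouse SALL4 zinc finger cluster 4 (residues 870–940, 1 µg) was incubated 10 min at room temperature with library DNA (1.5 µg, then 200 ng) in 100 µl of 10 mM Tris–HCl pH 7.5, 50 mM NaCl, poly(dI-dC) and DTT, and complexes were captured on Ni2+ beads, washed and PCR-amplified. Sequencing was done on MiSeq with scanning for 6-mers. The binding signal is each canonical k-mer's read fraction, reported as fold change against the initial random library.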
CAACAG gave a binding signal of 0.824 ± 0.0446 fold-change vs cycle 0. CACACC gave a binding signal of 0.468 ± 0.0362 fold-change vs cycle 0. For AGCAAG, the binding signal was 0.837 ± 0.0375 fold-change vs cycle 0. For GGGGTA, the binding signal was 0.541 ± 0.0115 fold-change vs cycle 0. In the case of AAGGAA, the binding signal is reported as 1.66 ± 0.0995 fold-change vs cycle 0. In the case of GGGTAC, the binding signal is reported as 0.556 ± 0.011 fold-change vs cycle 0. CGAAAG showed a binding signal of 0.735 ± 0.037 fold-change vs cycle 0. In the case of AGACTG, the binding signal is reported as 0.926 ± 0.0316 fold-change vs cycle 0. Sequence CAGACG has a binding signal of 0.442 ± 0.0268 fold-change vs cycle 0. For AGCCTG, the binding signal was 0.402 ± 0.0338 fold-change vs cycle 0. AGATCA showed a binding signal of 1.44 ± 0.0715 fold-change vs cycle 0. With ATGGAA the binding signal was 1.48 ± 0.0671 fold-change vs cycle 0. Sequence CCTTCC has a binding signal of 0.593 ± 0.0214 fold-change vs cycle 0. TCGGAA showed a binding signal of 0.761 ± 0.0268 fold-change vs cycle 0. With ATTGGC the binding signal was 0.5 ± 0.0137 fold-change vs cycle 0. Work on AGCGAA yielded a binding signal of 0.566 ± 0.0332 fold-change vs cycle 0. In the case of AAACTC, the binding signal is reported as 1.3 ± 0.0461 fold-change vs cycle 0. For CATACC, the binding signal was 0.927 ± 0.0242 fold-change vs cycle 0. TGACAA was tested, and the binding signal was 1.29 ± 0.0235 fold-change vs cycle 0. For AAGATT, the binding signal was 2.08 ± 0.121 fold-change vs cycle 0.

The sequences below were run against T2, SALL4 ZFC4 G921D (HT-SELEX) (Mus musculus, UniProt Q8BX22 870-940, G921D) (assay: HT-SELEX; high values mean tight binding). Conditions: protein: recombinant; vector His6-GST; dsDNA, one strand shown.
T2 sequence: T1 sequence with W31R, G52D
In short: as §1
Sequence GGATTA has a binding signal of 1.38 ± 0.0744 fold-change vs cycle 0. CCTAAG was tested, and the binding signal was 1.05 ± 0.0419 fold-change vs cycle 0. AAGCAC showed a binding signal of 0.796 ± 0.0229 fold-change vs cycle 0. TAAGCA gave a binding signal of 1.26 ± 0.0364 fold-change vs cycle 0. For ACAAGC, the binding signal was 0.798 ± 0.0212 fold-change vs cycle 0. Sequence CTTCTC has a binding signal of 1.07 ± 0.0618 fold-change vs cycle 0. CGTAAG was tested, and the binding signal was 0.905 ± 0.0422 fold-change vs cycle 0. AGTTAT was tested, and the binding signal was 1.89 ± 0.186 fold-change vs cycle 0. With ATCTAC the binding signal was 1.38 ± 0.0966 fold-change vs cycle 0. AGATTA gave a binding signal of 1.86 ± 0.198 fold-change vs cycle 0. CTCCTA showed a binding signal of 1.05 ± 0.0362 fold-change vs cycle 0. For GAGCTC, the binding signal was 0.585 ± 0.0582 fold-change vs cycle 0. ACACGG showed a binding signal of 0.548 ± 0.0679 fold-change vs cycle 0. ATGTAC gave a binding signal of 1.32 ± 0.0512 fold-change vs cycle 0. Sequence AAGGGG has a binding signal of 0.657 ± 0.0321 fold-change vs cycle 0. GACACA gave a binding signal of 0.837 ± 0.0392 fold-change vs cycle 0. ATGGAC was tested, and the binding signal was 0.938 ± 0.0184 fold-change vs cycle 0. For AGTTTC, the binding signal was 1.3 ± 0.112 fold-change vs cycle 0. ACTTCC was tested, and the binding signal was 1.03 ± 0.0487 fold-change vs cycle 0. AAAAAT showed a binding signal of 1.9 ± 0.223 fold-change vs cycle 0. CAACAG showed a binding signal of 0.869 ± 0.0293 fold-change vs cycle 0. With CACACC the binding signal was 0.561 ± 0.0498 fold-change vs cycle 0. For AGCAAG, the binding signal was 0.888 ± 0.035 fold-change vs cycle 0. GGGGTA gave a binding signal of 0.611 ± 0.0687 fold-change vs cycle 0. For AAGGAA, the binding signal was 1.49 ± 0.137 fold-change vs cycle 0. With GGGTAC the binding signal was 0.641 ± 0.0594 fold-change vs cycle 0. With CGAAAG the binding signal was 0.79 ± 0.0572 fold-change vs cycle 0. For AGACTG, the binding signal was 0.92 ± 0.0254 fold-change vs cycle 0. In the case of CAGACG, the binding signal is reported as 0.571 ± 0.085 fold-change vs cycle 0. For AGCCTG, the binding signal was 0.531 ± 0.0708 fold-change vs cycle 0. Sequence AGATCA has a binding signal of 1.46 ± 0.0921 fold-change vs cycle 0. For ATGGAA, the binding signal was 1.36 ± 0.0808 fold-change vs cycle 0. For CCTTCC, the binding signal was 0.661 ± 0.0352 fold-change vs cycle 0. TCGGAA was tested, and the binding signal was 0.862 ± 0.0635 fold-change vs cycle 0. For ATTGGC, the binding signal was 0.665 ± 0.0716 fold-change vs cycle 0. AGCGAA showed a binding signal of 0.686 ± 0.0519 fold-change vs cycle 0. AAACTC gave a binding signal of 1.28 ± 0.0858 fold-change vs cycle 0. Sequence CATACC has a binding signal of 0.944 ± 0.0221 fold-change vs cycle 0. Work on TGACAA yielded a binding signal of 1.26 ± 0.0515 fold-change vs cycle 0. Work on AAGATT yielded a binding signal of 1.88 ± 0.183 fold-change vs cycle 0.
